# Molecular target: Torsin-1A (Homo sapiens) (UniProt O14656)
# Test: torsin A mutant lysate binding on microarrays – cell lysate, small-molecule microarray, COS7 lysate, 635/667 nm fluorescence, primary screen (AID 1150);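 note: score pools 667 nm emission and signal to noise measuring lysate protein binding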
# Conditions: COS7 hTOR1A mutant lysate, 635 nm fluorescence, higher = more signal
# Chain of Torsin-1A (Homo sapiens) (O14656 whole entry, looked up): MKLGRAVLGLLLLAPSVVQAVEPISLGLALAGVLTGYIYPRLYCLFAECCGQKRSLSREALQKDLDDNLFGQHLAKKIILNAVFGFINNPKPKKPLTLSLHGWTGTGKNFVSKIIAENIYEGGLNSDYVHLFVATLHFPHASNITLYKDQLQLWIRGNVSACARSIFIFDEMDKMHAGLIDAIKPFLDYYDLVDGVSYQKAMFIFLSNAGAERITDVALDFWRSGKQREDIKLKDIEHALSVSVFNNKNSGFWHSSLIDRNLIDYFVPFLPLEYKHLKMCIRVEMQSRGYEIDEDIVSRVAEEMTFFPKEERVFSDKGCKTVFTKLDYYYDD
row,SMILES,composite z-score
1,CCN1C(=O)[C@@H]2[C@H]3C(=CC[C@@H]2C1=O)C1(OCCCO1)[C@H]1O[C@H]1[C@H]3O,1.09
2,CCOC(=O)[C@H](Cc1ccccc1)NC(=O)CCC1CC(OC(=O)NCCc2ccc(F)cc2)CC2(CCCC(COC(=O)NCCc3ccccc3OC)O2)O1 (stereo partly specified),0.721
3,CCOC(=O)NN=C1C[C@@H](O)[C@@H](O)[C@@H]2[C@@H]3C(=O)N(c4cccc(Oc5ccccc5)c4)C(=O)[C@@H]3CC[C@H]12,0.0519
4,CCCCC#C[C@@H]1C=C[C@H](Oc2ccc(C(=O)OC)cc2)[C@@H](COC(=O)OCC)O1,0.358
5,CCCNC(=O)OC[C@H]1O[C@H](CCON=C(C)CCN2CCc3nc(CC)c(CC)cc3C2)C=C[C@@H]1Oc1ccc(OC)cc1,0.481
6,CCC1=NOC(CCC2CC(OC(=O)NCc3cccc4c3OCO4)CC3(CCCC(COC(=O)NCCc4ccccc4OC)O3)O2)C1 (stereo unspecified),0.778
7,CO[C@@H]1COC(=O)CC=C[C@H](C)[C@H](OC)COC(=O)[C@H](C)NC(=O)CC=C[C@H]1C,0.63
8,C#CCCCON=C1C[C@@H](O)[C@@H](O)[C@@H]2[C@@H]3C(=O)N(C(C)(C)C)C(=O)[C@@H]3CC[C@H]12,-0.123
9,CCOC(=O)[C@H](Cc1ccccc1)NC(=O)CCC1CC(OC(=O)NCc2ccc3c(c2)OCO3)CC2(CCCC(COC(=O)NCCC(C)C)O2)O1 (stereo partly specified),0.418
10,COC(=O)CC=C[C@@H](C)[C@@H](C=NO[C@H](C)c1cn([C@H](CO)Cc2ccccc2)nn1)NS(=O)(=O)c1ccc(C)cc1,1.8
11,CCN1C(=O)[C@H]2[C@H]3[C@H](O)[C@H](O)CC(=O)[C@@H]3CC[C@H]2C1=O,0.344
12,CCO[C@H](c1cc(OC)cc([N+](=O)[O-])c1OC)[C@H](C)C=CCC(=O)OC,0.192
13,COC(=O)[C@H](C)NC(=O)CCC1CC(OC(=O)NCCc2ccc(F)cc2)CC2(CCCC(COC(=O)NCc3cccc(C(F)(F)F)c3)O2)O1 (stereo partly specified),0.0548
14,CCOC(=O)[C@H](CC(C)C)NC(=O)CCC1CC(OC(=O)NCc2ccc3c(c2)OCO3)CC2(CCCC(COC(=O)NCc3cccc(C(F)(F)F)c3)O2)O1 (stereo partly specified),-0.272
15,COC(=O)[C@H](C)NC(=O)CCC1CC(OC(=O)NCc2ccc3c(c2)OCO3)CC2(CCCC(COC(=O)NCc3cccc(C(F)(F)F)c3)O2)O1 (stereo partly specified),0.279
16,C[C@@H](c1ccccc1)N1C(=O)[C@H]2[C@H]3[C@H](O)[C@H](O)CC(=NO[C@@H]4O[C@H](CO)[C@@H](O)[C@H](O)[C@H]4O)[C@H]3CC[C@H]2C1=O,0.249
17,CCc1cc2c(nc1CC)CCN(CCC(C)=NO[C@H](C)c1cn([C@H](CO)Cc3ccccc3)nn1)C2,0.978
18,O=C1C[C@@H](O)[C@@H](O)[C@@H]2[C@@H]3C(=O)N(Cc4ccccc4)C(=O)[C@@H]3CC[C@@H]12,0.35

row,SMILES,composite z-score
1,COc1ccc(O[C@H]2C=C[C@@H](c3ccccc3)O[C@@H]2CON=CC[C@@H]2C=C[C@H](OC(C)=O)[C@@H](COC(C)=O)O2)cc1,-0.26
2,Cc1ccc(S(=O)(=O)n2c3ccccc3c3nnc(C(=O)c4ccccc4)nc32)cc1,-0.292
3,CCCNC(=O)OC[C@H]1O[C@H](CCON=C(C)CCC(=O)OC[C@H]2O[C@H](c3ccccc3)C=C[C@@H]2Oc2ccc(OC)cc2)C=C[C@@H]1Oc1ccc(OC)cc1,-0.243
4,COC(=O)CC=C[C@@H](C)[C@H](OCc1cccc(-c2ccccc2)c1)C1CCCCC1,-0.17
5,O=C(NN=C1C[C@@H](O)[C@@H](O)[C@@H]2[C@@H]3C(=O)N(Cc4ccccc4)C(=O)[C@@H]3CC[C@@H]12)OCc1ccccc1,0.819
6,COc1ccc(COC(=O)NN=C2C[C@@H](O)[C@@H](O)[C@@H]3[C@@H]4C(=O)N(Cc5ccccc5)C(=O)[C@@H]4CC[C@H]23)cc1,-0.186
7,COc1ccc(O[C@H]2C=C[C@@H](c3ccccc3)O[C@@H]2CON=C(C)CCC(=O)OC[C@H]2O[C@H](c3ccccc3)C=C[C@@H]2Oc2ccc(OC)cc2)cc1,-1.43
8,CCCNC(=O)OC[C@H]1O[C@H](CCON=Cc2ccc(C(=O)N3[C@H](c4ccc(C)cc4)[C@@H](C)CC[C@H]3C(=O)OC)cc2)C=C[C@@H]1Oc1ccc(OC)cc1,0.853
9,CCOC(=O)CCN1C(=O)[C@H]2[C@H]3[C@H](O)[C@H](O)CC(=NNC(=O)OCc4ccccc4)[C@@H]3CC[C@H]2C1=O,0.672
10,C[C@@H](c1ccccc1)N1C(=O)[C@H]2[C@H]3[C@H](O)[C@H](O)CC(=NOCc4ccccc4)[C@H]3CC[C@H]2C1=O,0.651
11,COC(=O)CC=C[C@@H](C)[C@@H](C=NOC[C@@H](O)[C@H]1O[C@@H]2OC(C)(C)O[C@@H]2[C@H]1O)NS(=O)(=O)c1ccc(C)cc1,0.387
12,O=C(NN=C1C[C@@H](O)[C@@H](O)[C@@H]2[C@@H]3C(=O)N(C4CCCCC4)C(=O)[C@@H]3CC[C@H]12)OCc1ccccc1,0.416
13,Cc1cc2c(nc1C)CCCCN2CC(C)ON=C[C@@H](C)[C@H](OCc1ccccc1)C(C)C (stereo partly specified),-1.34
14,CCOC(=O)[C@H](CC(C)C)NC(=O)CCC1CC(OC(=O)NCc2cccc3ccccc23)CC2(CCCC(COC(=O)NCCC(C)C)O2)O1 (stereo partly specified),0.185
15,CC(C)CON=C1C[C@@H](O)[C@@H](O)[C@@H]2[C@@H]3C(=O)N(C[C@@H]4CCCO4)C(=O)[C@@H]3CC[C@@H]12,0.0844
16,C=CC[C@@H]1C=C[C@H](ON=C(C)CCC(=O)OC[C@H]2O[C@H](c3ccccc3)C=C[C@@H]2Oc2ccc(OC)cc2)[C@@H](CO)O1,-0.587
17,CO[C@@H]1COC(=O)CC=C[C@@H](C)[C@@H]2C=C[C@H](O)[C@@H](COC(=O)CC=C[C@H]1C)O2,1.72
18,COC(=O)[C@H](C)NC(=O)CCC1CC(OC(=O)NCc2cccc3ccccc23)CC2(CCCC(COC(=O)NCC(c3ccccc3)c3ccccc3)O2)O1 (stereo partly specified),0.452

# Source: PubChem BioAssay
